JMJD2A Tudor: inhibitors of human JMJD2A Tudor domain; O75164; AlphaScreen JMJD2A-Tudor / H3K4me3 peptide binding; Potency, µM (doses to about 114 µM), without a hit: top-dose activity change, negative = inhibition, most hits filed as inhibitors; 390,000 compounds, 4.4% hits; note: potency is the fitted concentration of half-maximal effect; % is set by controls: 0 for no effect and ±100 for the full control effect; nearly all actives have a fitted effect of over 50% in size
BAZ2B block: BAZ2B (human) inhibition | 360,000 compounds, 4.4% hits | Potency, µM (titrated, usually from 114 µM), inactives show at the highest dose activity change, negative = inhibition, most hits filed as inhibitors | Q9UIF8 | AlphaScreen BAZ2B-H3K14Ac peptide displacement; note: potency is the fitted concentration of half-maximal effect; % is set by controls: 0 for no effect and ±100 for the full control effect; nearly all actives have a fitted effect of over 60% in size
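BAZ2B (50 nM) with biotin-H3(5-23)K14Ac peptide (50 nM) in PBS pH 7.4, 0.01% Tween-20, preformed 30 min, then compound 30 min at room temperature; top concentration 110uM. AlphaScreen streptavidin donor/nickel chelate acceptor beads (10 ug/mL final), 20 min dark, signal read.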
Sfp PPTase inh: inhibitors of Bacillus subtilis Sfp phosphopantetheinyl transferase; Biochemical Sfp PPTase activity, qHTS; Potency, µM, inactives show largest response in the series, negative = inhibition, actives largely listed as inhibitors; 310,000 compounds, 3.5% hits;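 note: the enzyme is Sfp with the accession as filed and its product quenches rhodamine fluorescence; potency is the fitted concentration of half-maximal effect; 0% = enzyme reaction without inhibitor and -100% = no enzyme wells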
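Buffer: 50 mM Hepes-Na pH 7.6, 10 mM MgCl2, 0.01% Nonidet P-40, 0.01% BSA. Enzyme 15 nM, pre-exposed to compound 15 min; substrates then added and fluorescence change tracked over 30 min.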
PLK1 PBD block: PLK1 (human) polo-box domain binding inhibition. AID 720504. 360,000 compounds, 2.8% hits. Potency, µM, for inactives: max response, negative = inhibition, actives largely listed as inhibitors. Plk1 PBD binding of FITC phosphopeptide, fluorescence polarization; note: potency is the fitted concentration of half-maximal effect; series mostly up to about 57 µM; % is set by controls: 0 for no effect and ±100 for the full control effect; nearly all actives have a fitted effect of over 65% in size
G9a inh-1: G9a (human) methyltransferase inhibition | Q96KQ7 | G9a H3K9 monomethylation, AlphaScreen, 2 h | Potency, µM (highest dose often 102 µM), for the others: top-dose activity, negative = inhibition, actives largely listed as inhibitors | 350,000 compounds, 8.8% hits; note: potency is the fitted concentration of half-maximal effect; % is set by controls: 0 for no effect and ±100 for the full control effect; nearly all actives have a fitted effect of over 75% in size
Target sequence (Q96KQ7 913-1193 limits assumed): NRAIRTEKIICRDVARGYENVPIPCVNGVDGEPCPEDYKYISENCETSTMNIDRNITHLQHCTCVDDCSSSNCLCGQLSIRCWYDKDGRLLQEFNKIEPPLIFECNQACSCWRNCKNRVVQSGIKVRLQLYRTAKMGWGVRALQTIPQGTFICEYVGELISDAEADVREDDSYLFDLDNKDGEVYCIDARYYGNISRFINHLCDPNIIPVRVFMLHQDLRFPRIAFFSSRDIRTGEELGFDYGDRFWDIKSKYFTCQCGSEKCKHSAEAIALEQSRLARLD
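Enzyme 20 nM + cpd, 15 min RT; add b-H3K9 pep 500 nM / SAM 20 uM; 2 h RT; anti-H3K9me1 Ab 0.5 ug/mL + SA donor / anti-rabbit acceptor beads 20 ug/mL each, 10 min; AlphaScreen read.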
HP1b chromo inh: HP1-beta chromodomain-methylated histone interaction inhibition; AlphaScreen HP1-beta / biotin-H3K9me3 peptide binding; Potency, µM (titrated, usually from 114 µM), for the others: top-dose activity change, negative = inhibition, hits mostly inhibitors; 390,000 compounds, 0.56% hits; note: potency is the fitted concentration of half-maximal effect; nearly all actives have a fitted effect of over 70% in size
Target sequence (P83916 whole entry, looked up): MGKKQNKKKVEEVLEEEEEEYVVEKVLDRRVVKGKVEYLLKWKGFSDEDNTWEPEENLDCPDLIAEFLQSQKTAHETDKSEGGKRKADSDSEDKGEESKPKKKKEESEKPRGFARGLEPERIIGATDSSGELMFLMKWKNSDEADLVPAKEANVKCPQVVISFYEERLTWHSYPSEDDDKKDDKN
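Compound inhibition of the preformed complex between 50 nM HP1-beta and 50 nM biotinylated H3K9me3 peptide was read by AlphaScreen. Buffer was PBS pH 7.4 with 0.01% Tween-20. Incubations ran 30 min at room temperature, with 10 ug/mL donor/acceptor beads.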
JMJD2E inh: JMJD2E (human) demethylase inhibition, confirmation; shares compounds with JMJD2A Tudor; Recombinant JMJD2E, FDH-coupled NADH fluorescence (FDH is formaldehyde dehydrogenase); Potency, µM (highest dose often 56.8 µM), inactives show at the highest dose activity change, negative = inhibition, hits mostly inhibitors; 140 compounds, 93% hits; AID 2677
FDH counter: counter-screen for JMJD2E inhibitors: Pseudomonas putida formaldehyde dehydrogenase | Potency, µM (highest dose often 56.7 µM), for inactives: top-dose activity, negative = inhibition, most hits filed as inhibitors | FDH enzyme assay, NADH fluorescence kinetic | 140 compounds, 10% hits | shares compounds with JMJD2A Tudor | AID 2680
G9a inh-2: confirmation of human histone methyltransferase G9a inhibitors | G9a H3K9 monomethylation, AlphaScreen, 2 h | 370 compounds, 89% hits | shares compounds with JMJD2A Tudor | Potency, µM, usual class: inhibitors | AID 588344; note: potency is the fitted concentration of half-maximal effect; nearly all actives have a fitted effect of over 65% in size
RGS4 inh: confirmation of human RGS4 inhibitors. 25 compounds, 80% hits. AID 602388. RGS4 GAP activity, Transcreener GDP fluorescence polarization. shares compounds with JMJD2A Tudor. Potency, µM, usual class: inhibitors
* hit, by the source's call; ? = inconclusive; / = no result shown; [ ] = remark or other dose. An excerpt weighted towards active compounds, which were near 12% of everything screened. Calls come from the whole dose curve; as a rule, active = well fitted curve in the direction sought with a large enough effect; inconclusive = small, poorly fitted or top-dose-only effect, or another doubt; inactive = no such curve, though single readings can be large; an effect the other way counts as inactive or inconclusive.

SMILES	JMJD2A Tudor	BAZ2B block	Sfp PPTase inh	PLK1 PBD block	G9a inh-1	HP1b chromo inh	G9a inh-2	others
Cc1cccc(Nc2nnc(SCC(=O)Nc3ccccc3[N+](=O)[O-])s2)c1	?	-11%	8%	-13%	-24%[59 µM]	-12%	/
CCOC(=O)C1CCN(Cc2ccc(O)c3ncccc23)CC1	10µM*	4µM*	11%	27µM*	4µM*	-12%	/	JMJD2E inh=13µM*;FDH counter=?
COc1cc(-c2nc3ncccn3c2Nc2ccc(C)cc2C)ccc1O	-25%	1%	/	/	4%[59 µM]	20%	/
Oc1cccc(NC(=S)Nc2ccc(SC(F)F)cc2)c1	-20%	1%	-12%	-8%	-4%[59 µM]	7%	/
CCCCC(=O)Nc1nnn(CCC)n1	-7%	4%	7%	-5%	4%[12.7 µM]	7%	/
O=c1cc(-c2ccccc2Cl)oc2c([N+](=O)[O-])ccc(O)c12	/	/	-10%	/	-24%	/	/
Cn1c(SCC(=O)NCc2ccccc2)nnc1-c1ccc(NC(=O)CCc2ccccc2)cc1	-13%	?	14%	-10%	?	20%	11*
Oc1ccc(CN2CCCc3ccccc32)c2cccnc12	?	35µM*	-4%	?	1.6µM*	?	/	JMJD2E inh=1.3µM*;FDH counter=-27%
COc1cccc(N2CC(NC(=O)Cc3cccs3)CC2=O)c1 (stereo unspecified)	-19%	0%	/	/	-1%[59 µM]	7%	/
O=C(c1ccncc1)N1CCC2(CCCN(c3cccc(-c4ccccc4)c3)C2)CC1	/	/	-28%	/	0%[12.7 µM]	/	/
CC(=O)Nc1ccc(C(=O)CSc2nc3ccccc3n2CC(=O)N2CCCC2)cc1	-12%	-1%	?	?	?	-12%	/
CC1CN(Cc2c(O)ccc3c2oc(=O)c2ccccc23)CC(C)O1 (stereo unspecified)	10µM*	4µM*	79µM*	-10%	0.45µM*	?	0.28*
O=C1C2C3C=CC(CO)(O3)C2C(=O)N1c1ccccc1-c1ccccc1 (stereo unspecified)	18µM*	9%	1.1µM*	7.5µM*	0.32µM*	?	0.22*
CCOC(=O)C1CCCN(C(=O)c2cc(-c3ccco3)nc3ccccc23)C1 (stereo unspecified)	14µM*	/	/	?	/	40µM*	/	RGS4 inh=27*
O=C(Nc1cnn(Cc2ccc(Cl)cc2Cl)c1)c1noc2c1CCc1ccccc1-2	-20%	-12%	/	/	-41%[59 µM]	3%	/
Brc1ccc(-c2nc3ccccc3s2)s1	41%	20%	-3%	-11%	47%[59 µM]	161%	/
Cc1ccc(OCC(=O)Nc2cccc(-c3nc4ccccc4s3)c2)cc1	-12%	1%	/	/	2.5µM*	-14%	11*
O=C(Cc1ccccc1)Nc1sc2c(c1C(=O)Nc1ccc(Cl)cc1)CCCC2	?	?	/	/	0.32µM*	?	1.8*
COc1cc(C2C(C(=O)c3ccco3)=C(O)C(=O)N2c2cc(C)on2)cc(Br)c1O (stereo unspecified)	?	1%	-4%	-3%	0%[59 µM]	-4%	/
